Bioassay records deposited in PubChem by several laboratories.
Shown are actives, neighbours in structure and some others; about 32% of the full set was active somewhere.
CYP2C9 inhib = human CYP2C9 inhibition; P11712; CYP2C9 Supersomes, luciferin-H conversion, luminescence; inhibition, % at 5 µM; 96,000 compounds, 20% hits;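 active = blocking of liver enzyme CYP2C9 beyond about 50% at 5 µM, limit read from the data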
PostGolgi yeast = growth inhibition of a yeast mutant, post-Golgi transport screen; post-Golgi transport phenotypic cell assay; inhibition, % at 10 µM; 98,000 compounds, 0.9% hits; AID 739;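 also: yeast cells grown in 1536-well plates; yeast grown about 18 h at 30C before absorbance read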
PostGolgi ctrl = yeast control strain growth, post-Golgi counter-screen; efflux-deficient yeast background strain, growth absorbance A615, 16 h; inhibition, % at 10 µM; 98,000 compounds, 5% hits
CYP2C19 act = cytochrome P450 2C19 (human) activation; P33261; recombinant CYP2C19, luciferin-H EGE luminescence; active compounds read high; 0 = fully inhibited enzyme, 1 = untreated enzyme; activation factor at 5 µM; 96,000 tested, under 10 active;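 active = activation factor of at least 2 at 5 µM in the primary screen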;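 also: 0 = wells with 2.5 mM tranylcypromine and 1 = vehicle-only wells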
Target sequence (P33261 whole entry, looked up): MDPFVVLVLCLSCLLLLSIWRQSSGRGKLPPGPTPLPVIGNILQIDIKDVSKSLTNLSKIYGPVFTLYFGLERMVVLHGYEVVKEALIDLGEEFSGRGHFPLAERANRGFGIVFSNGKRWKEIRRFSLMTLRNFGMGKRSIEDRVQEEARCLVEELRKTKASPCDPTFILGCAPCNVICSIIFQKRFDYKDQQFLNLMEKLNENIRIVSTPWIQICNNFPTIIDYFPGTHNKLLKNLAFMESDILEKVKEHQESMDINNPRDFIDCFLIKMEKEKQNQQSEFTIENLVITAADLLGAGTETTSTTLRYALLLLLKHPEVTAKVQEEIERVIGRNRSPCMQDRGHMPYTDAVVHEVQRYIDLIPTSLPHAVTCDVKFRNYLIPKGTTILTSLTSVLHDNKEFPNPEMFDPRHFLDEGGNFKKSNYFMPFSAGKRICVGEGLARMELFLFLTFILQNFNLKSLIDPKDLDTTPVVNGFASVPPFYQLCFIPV
CYP2C9 activ = activators of human CYP2C9; P11712; recombinant CYP2C9, luciferin-H conversion, luminescence; active compounds read high; factor 1 = untreated enzyme, 0 = blocked; activation factor at 5 µM; 96,000 compounds, 1.4% hits;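 active = activation factor of 2 or more for CYP2C9 at a 5 µM dose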;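 also: 0 = sulfaphenazole-blocked wells and 1 = vehicle-only wells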
CYP2C19 inh = human CYP2C19 inhibition | 96,000 compounds, 21% hits | AID 778 | P33261 | CYP2C19 Supersomes, luciferin-H EGE luminescence, 30 min | inhibition, % at 5 µM;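 active = CYP2C19 inhibition above a set limit at 5 µM in the primary screen, cut at about 50% in these data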;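 also: plate controls were negative control wells for no effect and 2.5 mM tranylcypromine positive control for full effect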
An asterisk follows results filed as active; . = no result shown. Rule as the data show it, unless noted: active = inhibition above about 30%; inactive = the rest.

SMILES | CYP2C9 inhib | PostGolgi yeast | PostGolgi ctrl | CYP2C19 act | CYP2C9 activ | CYP2C19 inh
COCCNC(=O)CSc1nc2cc(OC)c(OC)cc2c(=O)n1Cc1ccco1 | 82.8* | -18.6 | 17.3 | 0.7 | 0.2 | 28.0
CN1CCN(c2cc3c(c4c2[nH]c2ccccc24)C(=O)CC(C)(C)C3)CC1 | 78.5* | 4.4 | 20.3 | 0.4 | 0.2 | 60.7*
NC(=O)c1oc2ccccc2c1NC(=O)C1CCCCC1 | -171.9 | 6.8 | 11.0 | 1 | 2.7* | 0.6
CCOC(=O)N1CCN(C(=O)CSc2nnc(COc3ccccc3)o2)CC1 | 10.1 | -1.8 | -3.2 | 1.1 | 0.9 | -5.3
COc1ccc(NC(=O)C2CCC(CNc3c(N4CCC(C)CC4)c(=O)c3=O)CC2)cc1OC (stereo not given) | 41.7 | -13.3 | 4.3 | 0.9 | 0.6 | 12.6
CCC1(CC)Cc2ccccc2C(CC(=O)N2CCOCC2)=N1 | 11.5 | 7.6 | 10.2 | 0.7 | 0.9 | 30.9
Cc1ccc(-c2nnn(CC(=O)NC3CC4CCC3C4)n2)cc1 (stereo not given) | 24.1 | 2.6 | 0.2 | 0.9 | 0.8 | 10.0
C#CC(C)(C)NC(=O)c1ccccc1OC | -138.1 | -2.2 | -3.1 | 1.2 | 2.4* | -15.3
COc1ccc(NC(=O)Nc2cc(C)ccc2F)cc1 | 9.1 | 9.0 | 5.2 | 0.6 | 0.9 | 45.0
c1cncc(-c2nnc3sc(-c4ccco4)nn23)c1 | 1.0 | 4.2 | -2.1 | 0.6 | 1 | 38.9
CS(=O)(=O)N(CC(=O)N1CCN(c2ccccc2)CC1)c1cc(C(F)(F)F)ccc1Cl | -111.6 | -2.2 | -1.7 | 0.7 | 2.1* | 26.5
COc1ccc(-c2cc(C(=O)OC3CCOC3=O)c3ccccc3n2)cc1OC (stereo not given) | 76.9* | 2.8 | 12.4 | 0.4 | 0.2 | 55.0*
Cc1nn(C)c(C)c1C(=O)NN | 11.0 | 0.3 | -9.4 | 1 | 0.9 | 1.6
CCC(Sc1nc(C)cc(=O)[nH]1)C(=O)Nc1sc2c(c1C#N)CCCC2 (stereo not given) | 32.8 | -6.1 | 11.3 | 1 | 0.7 | -0.6
CCOc1cc(C2C(C(=O)OC)=C(C)N=C3SC(C)C(=O)N32)ccc1OC(C)=O (stereo not given) | 59.2* | -4.6 | 1.9 | 0.4 | 0.4 | 63.8*
CC(NC(=O)NC1CCCCC1)C(c1cccs1)N1CCOCC1 (stereo not given) | . | 1.6 | 5.2 | . | . | .
Cc1noc(C)c1CSc1nc2ccccc2n1CCc1ccccc1 | 61.7* | 7.6 | 20.9 | 0.4 | 0.4 | 63.0*
Cc1ccc2[nH]c(-c3ccccc3)c(CN(C)C)c(=O)c2c1 | -1.0 | 6.4 | 1.1 | 0.9 | 1 | 11.6
Cc1cc(C)cc(N(C(=O)C(F)(F)F)C(C(=O)NC2CCCCC2)c2cccs2)c1 (stereo not given) | 16.0 | 2.7 | -5.8 | 0.9 | 0.8 | 8.6
Cc1cc(OCC(=O)Nn2cnnc2)ccc1Br | 100.3* | -2.0 | -9.1 | 0 | 0 | 99.9*
COC(=O)c1nn(-c2ccccc2)c(Cl)c1/C=N/OCc1ccc(Cl)cc1Cl | 66.8* | -6.6 | -0.5 | 0.7 | 0.3 | 28.6
COC(=O)CN(c1cc(OC)ccc1OC)S(=O)(=O)c1ccc(OC)c(OC)c1 | 63.2* | 3.4 | 4.1 | 0 | 0.4 | 95.3*
COc1ccccc1C(=O)NC(C)c1nc2ccccc2[nH]1 (stereo not given) | 54.8* | 0.8 | 18.0 | 0.4 | 0.5 | 55.7*
CCOC(=O)N1CCC(N2Cc3cccc(C(=O)NC(C)c4ccc5c(c4)OCCO5)c3C2=O)CC1 (stereo not given) | 98.5* | -5.1 | 1.5 | 0.2 | 0 | 82.4*
CC(=O)c1cccc(NC(=O)C2CCCN(S(=O)(=O)c3ccc(F)cc3)C2)c1 (stereo not given) | 75.9* | -4.5 | 1.5 | 0.1 | 0.2 | 87.3*
SMILES | CYP2C9 inhib | PostGolgi yeast | PostGolgi ctrl | CYP2C19 act | CYP2C9 activ | CYP2C19 inh
Cc1cccc(C(=O)N2CCN(c3ccc([N+](=O)[O-])c(N4CCOCC4)c3)CC2)c1 | 54.5* | 5.6 | 4.7 | 1 | 0.5 | 3.2
CCOC(=O)C1=C(N)OC2=C(C(=O)CCC2)C1c1cccnc1 (stereo not given) | 6.8 | 15.5 | -5.0 | 0.8 | 0.9 | 22.5
O=C(Cn1nnc(-c2ccc(Cl)cc2)n1)NCCC1=CCCCC1 | 36.3 | 2.4 | 3.5 | 0.5 | 0.6 | 52.5*
CC(=O)N=c1sc2nc3ccccc3nc2n1N(C(C)=O)C(C)=O | -21.5 | 7.9 | 0.9 | 1.2 | 1.2 | -18.5
CCCCCCOc1ccc(N2C(=O)CC(N3CCN(C(=O)c4ccco4)CC3)C2=O)cc1 (stereo not given) | 22.2 | -10.0 | 14.6 | 1 | 0.8 | -0.4
COc1ccccc1OCCNC(=O)c1ccc(S(=O)(=O)N(C)C)cc1 | 17.9 | -1.4 | 1.9 | 0.9 | 0.8 | 9.9
O=C(Nc1ccccc1)N1CCn2c1nc1ccccc12 | 65.6* | 0.3 | 14.0 | 0.8 | 0.3 | 17.6
COCCCn1c(=NC(=O)c2ccncc2)c(C#N)cc2c(=O)n3cccc(C)c3nc21 | 80.6* | 9.5 | -0.4 | 0.3 | 0.2 | 70.4*
CCOc1ccccc1C(=O)Nc1cc(OC)ccc1OC | 37.6 | 0.9 | 47.2* | 0.7 | 0.6 | 30.4
Cc1cc(/C=N/NC(=O)c2cccc([N+](=O)[O-])c2)c(C)n1-c1ccc(Cl)cc1Cl | -0.8 | 33.6* | 14.3 | 1.1 | 1 | -13.2
Cc1cc(C)n(C(=O)CNC(=O)c2cccs2)n1 | 12.6 | 0.3 | 1.8 | 0.8 | 0.9 | 17.8
CCn1c2ccccc2c2cc(NC(=O)N3CCOCC3)ccc21 | -43.1 | 4.3 | -4.7 | 0.5 | 1.4 | 51.7*
CCCC(=O)Nc1ccc(NC(=O)c2ccccn2)cn1 | -20.6 | 9.9 | 25.8 | 0.8 | 1.2 | 17.8
COc1cccc(Nc2ncccc2C(=O)Nc2ccccc2)c1 | 25.4 | -1.6 | 16.5 | 0.8 | 0.7 | 22.2
COc1ccc(S(=O)(=O)Nc2cc(C(=O)NCCC(C)C)ccc2N2CCOCC2)cc1 | 60.6* | 12.0 | -3.2 | 0.5 | 0.4 | 45.5
COCCN(CCOC)C(=O)c1cc2sc3ccccc3c2s1 | -178.6 | -9.8 | 0.6 | 0.7 | 2.8* | 34.2
COc1ccc(CNC(=O)c2ccc(-c3ccccc3)cc2)cc1 | 11.6 | 1.4 | -5.2 | 1 | 0.9 | 2.8
O=C(OCC(=O)N1CCN(C(=O)COC(=O)c2ccncc2)CC1)c1ccncc1 | -20.2 | -1.4 | 3.1 | 1.3 | 1.2 | -25.1
C=CCn1c(SCC(=O)Nc2ccc(N(C)C)cc2)nnc1-c1cccc(C)c1 | 36.6 | -5.5 | 8.2 | 0.7 | 0.6 | 29.0
O=C(Nc1cccc(O)c1)c1ccc(Br)cc1 | 28.6 | -10.1 | 7.3 | 0.5 | 0.7 | 51.7*
CCOC(=O)C(C(C)=O)c1c(Br)c(O)c(O)c2c(C(=O)c3ccc(C)cc3)coc12 (stereo not given) | 97.9* | . | . | 0.7 | 0 | 32.0
O=[n+]1c2c(n([O-])c3cc(F)c(N4CCCC4)cc31)CCCC2 | 14.0 | 2.9 | 16.6 | 0.9 | 0.9 | 7.0
